Laboratory results reported in the supplement of paper PMC8728848.
This is one part of a sample in which the strongest signals are shown more often than they occur.

Legend:
Assay in all cases: glycan array binding signal (z-score within array); higher = stronger binding
Details in all cases: glycan notation: IUPAC condensed, linker removed
[1] = target: Fuc(a1-2)Gal(b1-3)GlcNAc(b1-3)[Fuc(a1-2)Gal(b1-3)GlcNAc(b1-6)]GalNAc
In short: (§1)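 From the Consortium for Functional Glycomics database, 3228 arrays were curated, keeping only those whose protein sequence was available. Binding is given as a within-array Z-score averaged across arrays sharing a protein sequence and across linkers. Negative Z-scores can be read as non-binding.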

[2] = target: Fuc(a1-2)Gal(b1-4)[Fuc(a1-3)]GlcNAc(b1-3)Gal(b1-4)[Fuc(a1-3)]GlcNAc
In short: as §1

[3] = target: Fuc(a1-2)[Gal(a1-3)]Gal(b1-3)GlcNAc
In short: as §1

[4] = target: Fuc(a1-2)[Gal(a1-3)]Gal(b1-4)GlcNAc(b1-3)GalNAc
In short: as §1

Gal(a1-3)Gal(b1-4)Glc = target: Gal(a1-3)Gal(b1-4)Glc
In short: as §1

[5] = target: Gal(a1-3)Gal(b1-4)GlcNAc(b1-2)Man(a1-3)[Gal(a1-3)Gal(b1-4)GlcNAc(b1-2)Man(a1-6)]Man(b1-4)GlcNAc(b1-4)GlcNAc
In short: as §1

[6] = target: Gal(a1-4)Gal(b1-3)GlcNAc(b1-2)Man(a1-3)[Gal(a1-4)Gal(b1-3)GlcNAc(b1-2)Man(a1-6)]Man(b1-4)GlcNAc(b1-4)GlcNAc
In short: as §1

Gal(b1-2)Gal = target: Gal(b1-2)Gal
In short: as §1

[7] = target: Gal(b1-3)GalNAc(a1-3)[Fuc(a1-2)]Gal(b1-4)Glc
In short: as §1

[8] = target: Gal(b1-3)GalNAc(b1-3)Gal(a1-4)Gal(b1-4)Glc
In short: as §1

[9] = target: Gal(b1-3)GalNAc(b1-4)Gal(b1-4)Glc
In short: as §1

[10] = target: Gal(b1-3)GlcNAc(b1-3)Gal(b1-3)GlcNAc
In short: as §1

Gal(b1-3)GlcNAc6S = target: Gal(b1-3)GlcNAc6S
In short: as §1

[11] = target: Gal(b1-3)[Fuc(a1-4)]GlcNAc(b1-2)Man(a1-3)[Gal(b1-3)[Fuc(a1-4)]GlcNAc(b1-2)Man(a1-6)]Man(b1-4)GlcNAc(b1-4)[Fuc(a1-6)]GlcNAc
In short: as §1

[12] = target: Gal(b1-4)GlcNAc(b1-2)Man(a1-6)[GlcNAc(b1-2)Man(a1-3)]Man(b1-4)GlcNAc(b1-4)GlcNAc
In short: as §1

[13] = target: Gal(b1-4)GlcNAc(b1-2)[Gal(b1-4)GlcNAc(b1-4)]Man(a1-3)[GlcNAc(b1-4)][Gal(b1-4)GlcNAc(b1-2)Man(a1-6)]Man(b1-4)GlcNAc(b1-4)GlcNAc
In short: as §1

[14] = target: Gal(b1-4)GlcNAc(b1-3)Gal(b1-4)GlcNAc(b1-2)Man(a1-3)[Gal(b1-4)GlcNAc(b1-3)Gal(b1-4)GlcNAc(b1-2)Man(a1-6)]Man(b1-4)GlcNAc(b1-4)GlcNAc
In short: as §1

[15] = target: Gal(b1-4)GlcNAc(b1-3)Gal(b1-4)GlcNAc(b1-3)Gal(b1-4)GlcNAc(b1-2)Man(a1-3)[Gal(b1-4)GlcNAc(b1-3)Gal(b1-4)GlcNAc(b1-3)Gal(b1-4)GlcNAc(b1-2)Man(a1-6)]Man(b1-4)GlcNAc(b1-4)[Fuc(a1-6)]GlcNAc
In short: as §1

[16] = target: Gal(b1-4)GlcNAc(b1-3)Gal(b1-4)GlcNAc(b1-3)Gal(b1-4)GlcNAc(b1-3)Gal(b1-4)GlcNAc(b1-2)Man(a1-3)[Gal(b1-4)GlcNAc(b1-3)Gal(b1-4)GlcNAc(b1-3)Gal(b1-4)GlcNAc(b1-3)Gal(b1-4)GlcNAc(b1-2)Man(a1-6)]Man(b1-4)GlcNAc(b1-4)GlcNAc
In short: as §1

[17] = target: Gal(b1-4)GlcNAc(b1-3)Gal(b1-4)GlcNAc(b1-3)Gal(b1-4)GlcNAc(b1-3)Gal(b1-4)GlcNAc(b1-2)Man(a1-3)[Gal(b1-4)GlcNAc(b1-3)Gal(b1-4)GlcNAc(b1-3)Gal(b1-4)GlcNAc(b1-3)Gal(b1-4)GlcNAc(b1-2)Man(a1-6)]Man(b1-4)GlcNAc(b1-4)[Fuc(a1-6)]GlcNAc
In short: as §1

[18] = target: Gal(b1-4)GlcNAc(b1-3)Gal(b1-4)GlcNAc(b1-3)Gal(b1-4)GlcNAc(b1-3)Gal(b1-4)GlcNAc(b1-2)[Gal(b1-4)GlcNAc(b1-3)Gal(b1-4)GlcNAc(b1-3)Gal(b1-4)GlcNAc(b1-3)Gal(b1-4)GlcNAc(b1-6)]Man(a1-6)[Gal(b1-4)GlcNAc(b1-3)Gal(b1-4)GlcNAc(b1-3)Gal(b1-4)GlcNAc(b1-3)Gal(b1-4)GlcNAc(b1-2)Man(a1-3)]Man(b1-4)GlcNAc(b1-4)[Fuc(a1-6)]GlcNAc
In short: as §1

[19] = target: Gal(b1-4)GlcNAc(b1-3)Gal(b1-4)GlcNAc(b1-3)Gal(b1-4)GlcNAc(b1-3)Gal(b1-4)GlcNAc(b1-3)Gal(b1-4)GlcNAc(b1-2)Man(a1-3)[Gal(b1-4)GlcNAc(b1-3)Gal(b1-4)GlcNAc(b1-3)Gal(b1-4)GlcNAc(b1-3)Gal(b1-4)GlcNAc(b1-3)Gal(b1-4)GlcNAc(b1-2)Man(a1-6)]Man(b1-4)GlcNAc(b1-4)GlcNAc
In short: as §1

[20] = target: Gal(b1-4)GlcNAc(b1-3)Gal(b1-4)GlcNAc(b1-3)Gal(b1-4)GlcNAc(b1-3)Gal(b1-4)GlcNAc(b1-3)Gal(b1-4)GlcNAc(b1-2)Man(a1-3)[Gal(b1-4)GlcNAc(b1-3)Gal(b1-4)GlcNAc(b1-3)Gal(b1-4)GlcNAc(b1-3)Gal(b1-4)GlcNAc(b1-3)Gal(b1-4)GlcNAc(b1-2)Man(a1-6)]Man(b1-4)GlcNAc(b1-4)[Fuc(a1-6)]GlcNAc
In short: as §1

[21] = target: Gal(b1-4)GlcNAc(b1-3)Gal(b1-4)GlcNAc(b1-3)Gal(b1-4)GlcNAc(b1-3)Gal(b1-4)GlcNAc(b1-3)Gal(b1-4)GlcNAc(b1-2)[Gal(b1-4)GlcNAc(b1-3)Gal(b1-4)GlcNAc(b1-3)Gal(b1-4)GlcNAc(b1-3)Gal(b1-4)GlcNAc(b1-3)Gal(b1-4)GlcNAc(b1-6)]Man(a1-6)[Gal(b1-4)GlcNAc(b1-3)Gal(b1-4)GlcNAc(b1-3)Gal(b1-4)GlcNAc(b1-3)Gal(b1-4)GlcNAc(b1-3)Gal(b1-4)GlcNAc(b1-2)Man(a1-3)]Man(b1-4)GlcNAc(b1-4)[Fuc(a1-6)]GlcNAc
In short: as §1

[22] = target: Gal(b1-4)GlcNAc(b1-3)Gal(b1-4)GlcNAc(b1-3)Gal(b1-4)GlcNAc(b1-3)Gal(b1-4)GlcNAc(b1-3)Gal(b1-4)GlcNAc(b1-3)Gal(b1-4)GlcNAc(b1-2)Man(a1-3)[Gal(b1-4)GlcNAc(b1-3)Gal(b1-4)GlcNAc(b1-3)Gal(b1-4)GlcNAc(b1-3)Gal(b1-4)GlcNAc(b1-3)Gal(b1-4)GlcNAc(b1-3)Gal(b1-4)GlcNAc(b1-2)Man(a1-6)]Man(b1-4)GlcNAc(b1-4)GlcNAc
In short: as §1

[23] = target: Gal3S(b1-4)[Fuc(a1-3)]Glc6S
In short: as §1

Gal4S6S(b1-4)GlcNAc = target: Gal4S6S(b1-4)GlcNAc
In short: as §1

Gal6S(b1-3)GlcNAc = target: Gal6S(b1-3)GlcNAc
In short: as §1

[24] = target: GalNAc(b1-3)Gal(a1-6)Gal(b1-4)Glc
In short: as §1

GalNAc(b1-3)GlcNAc = target: GalNAc(b1-3)GlcNAc
In short: as §1

B1: Epa9 (Candida glabrata), CAGL0A01386g (protein)
chain: MGSSHHHHHHSSGLVPRGSHMDITPFAHYPRPEGCSSPPNAVSVGLHMDLYNYPYLYVKNPRTGFTNDTDSDADGETDGDSAGGIEGRAGQCWNPEYQDPNFPRYGYKKYGSFGSSDHVNGKISWDHNEFKEGCKPIMARLPTAYNYPAKITFSNFTMVLSGYFKPKSTGLYKFEIHADDFILFNFGSKNAFECCNREESIDNFGPYVAYAMWPNEADQELEVYLFEDSYYPIRLFYNNRDYHSKFMVGFYPPNTEEITYDFDGYLYMLDDTGNECKDSIRYKTVCDD
[1]
  glycan array binding signal (z-score): -0.296
[2]
  glycan array binding signal (z-score): -0.521
[3]
  glycan array binding signal (z-score): -0.32
[4]
  glycan array binding signal (z-score): -0.304
Gal(a1-3)Gal(b1-4)Glc
  glycan array binding signal (z-score): 0.746
[5]
  glycan array binding signal (z-score): 4.07
[6]
  glycan array binding signal (z-score): 4.05
Gal(b1-2)Gal
  glycan array binding signal (z-score): 0.38
[7]
  glycan array binding signal (z-score): 1.58
[8]
  glycan array binding signal (z-score): 1.98
[9]
  glycan array binding signal (z-score): 4.13
[10]
  glycan array binding signal (z-score): -0.11
Gal(b1-3)GlcNAc6S
  glycan array binding signal (z-score): -0.028
[11]
  glycan array binding signal (z-score): -0.377
[12]
  glycan array binding signal (z-score): 0.1
[13]
  glycan array binding signal (z-score): 1.34
[14]
  glycan array binding signal (z-score): 1.3
[15]
  glycan array binding signal (z-score): 3.45
[16]
  glycan array binding signal (z-score): 4.82
[17]
  glycan array binding signal (z-score): 4.74
[18]
  glycan array binding signal (z-score): 5.31
[19]
  glycan array binding signal (z-score): 5.73
[20]
  glycan array binding signal (z-score): 5.38
[21]
  glycan array binding signal (z-score): 6.29
[22]
  glycan array binding signal (z-score): 4.6
[23]
  glycan array binding signal (z-score): -0.318
Gal4S6S(b1-4)GlcNAc
  glycan array binding signal (z-score): -0.491
Gal6S(b1-3)GlcNAc
  glycan array binding signal (z-score): -0.361
[24]
  glycan array binding signal (z-score): -0.468
GalNAc(b1-3)GlcNAc
  glycan array binding signal (z-score): -0.486
